DT40 TDP1 no CPT: qHTS for Inhibitors of human tyrosyl-DNA phosphodiesterase 1 (TDP1): qHTS in cells in absence of CPT; DT40 Tdp1-/- hTDP1 cells, no CPT, ATP luminescence, 48 h; Potency, µM (doses to about 46.2 µM), for the others: at the highest dose activity change, negative = growth inhibition, most hits filed as inhibitors; hit rate 15% among 420,000; note: nearly all actives have a fitted effect of over 55% in size
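Cells were dispensed at 400 per well, compounds added by pin tool, plates incubated ≥48 hr at 37 °C, then CellTiter-Glo added for 30 min at room temperature before luminescence reading. Line: DT40 Tdp1-/- complemented with hTDP1; camptothecin omitted.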
TDP1 block: qHTS Assay for Inhibitors of Tyrosyl-DNA Phosphodiesterase (TDP1) | recombinant TDP1, AlphaScreen DNA substrate cleavage | Potency, µM (highest dose often 130 µM), for the others: at the highest dose activity change, negative = inhibition, most hits filed as inhibitors | hit rate 0.28% among 350,000; note: nearly all actives have a fitted effect of over 40% in size
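Compounds were preincubated with Tdp1 (1 nM final) for 15 min at room temperature before substrate (15 nM final) started a 5 min reaction; beads (10 ug/ml final) were then added for 10 min before AlphaScreen detection.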
TDP1 cell CPT: qHTS for Inhibitors of human tyrosyl-DNA phosphodiesterase 1 (TDP1): qHTS in cells in presence of CPT. chicken DT40 Tdp1-/-;hTDP1 cells + 20 nM CPT, ATP luminescence, 48 h. hit rate 12% among 420,000. AID 686979, 2013. Potency, µM (doses to about 46.2 µM), for the others: at the highest dose activity change, negative = growth inhibition, hits mostly inhibitors; note: nearly all actives have a fitted effect of over 55% in size
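Chicken DT40 Tdp1-/- cells complemented with human TDP1, 400 cells/well, exposed to compounds plus 20 nM camptothecin for at least 48 h at 37 C; viability read as ATP content by CellTiter-Glo luminescence.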
VP16 counter: VP16 counterscreen qHTS for inhibitors of ROR gamma transcriptional activity; hit rate 3.5% among 310,000; Potency, µM (titrated, usually from 53.6 µM), without a hit: at the top dose activity, negative = inhibition, actives largely listed as inhibitors; AID 2546, 2010; Drosophila S2 Gal4-VP16 UAS-luciferase, luminescence, 20 h;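 note: Gal4-VP16 expression switched on by copper sulfate through the metallothionein promoter; nearly all actives have a fitted effect of over 50% in size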
RORg inh: qHTS for inhibitors of ROR gamma transcriptional activity | Nuclear receptor ROR-gamma (Mus musculus), P51450 | Drosophila S2 Gal4-RORgamma UAS-luciferase reporter, 20 h | Potency, µM (series often up to 53.6 µM), without a hit: top-dose activity change, negative = inhibition, most hits filed as inhibitors | hit rate 5.4% among 310,000; note: nearly all actives have a fitted effect of over 60% in size
Target sequence (P51450 whole entry, looked up, the tested form may be a part): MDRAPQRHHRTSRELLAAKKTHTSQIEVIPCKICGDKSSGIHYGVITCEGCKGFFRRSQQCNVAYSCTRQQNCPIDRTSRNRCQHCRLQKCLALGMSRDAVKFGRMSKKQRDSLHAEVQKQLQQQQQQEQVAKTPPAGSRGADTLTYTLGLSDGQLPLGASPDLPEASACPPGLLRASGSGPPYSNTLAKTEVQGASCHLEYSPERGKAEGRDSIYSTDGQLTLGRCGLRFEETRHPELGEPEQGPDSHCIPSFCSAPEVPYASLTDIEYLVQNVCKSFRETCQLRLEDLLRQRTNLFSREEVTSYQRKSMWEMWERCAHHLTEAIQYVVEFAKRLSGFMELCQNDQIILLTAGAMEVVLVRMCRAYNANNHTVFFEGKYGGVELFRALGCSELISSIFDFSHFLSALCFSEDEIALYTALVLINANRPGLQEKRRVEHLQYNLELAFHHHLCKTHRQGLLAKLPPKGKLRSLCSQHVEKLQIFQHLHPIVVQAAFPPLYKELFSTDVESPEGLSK
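Using a luciferase readout, inhibitors were identified by reduced reporter activity in Drosophila cells coexpressing a copper-inducible Gal4–ROR gamma fusion and UAS-driven Photinus luciferase, incubated 20 hr after 700 uM copper sulfate.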
Active calls of the source: *; ? = inconclusive; / = not tested or not shown; ! = not active in a repeat; [ ] = dose if it differs, or a comment. Compounds with a hit are over-represented: about 19% of the library has one in this group of screens. Calls come from the whole dose curve; as a rule, active = well fitted curve in the direction sought with a large enough effect; inconclusive = small, poorly fitted or top-dose-only effect, or another doubt; inactive = no such curve, though single readings can be large; an effect the other way counts as inactive or inconclusive. % is set by controls: 0 for no effect and ±100 for the full control effect; potency is the fitted concentration of half-maximal effect.

SMILES	DT40 TDP1 no CPT	TDP1 block	TDP1 cell CPT	VP16 counter	RORg inh
CCOC(=O)c1c(NC(=O)C(=O)N/N=C(\C)c2ccc(OC)cc2)sc2c1CCCCC2	?	8%	?	?	-29%
CCOc1ccccc1NC(=O)CCSc1nc2n[nH]c(C)c2c(=N)n1-c1ccccc1Cl	?	5%	?	-7%	-22%
O=C(CCS(=O)(=O)c1ccccc1)Nc1ccccn1	-3%	1%[0.0935 µM]	-3%	24%	-4%
Cc1cccc(N2CC(C(=O)Nc3cccc(S(=O)(=O)N4CCCCC4)c3)CC2=O)c1C (configuration not stated)	?	1%	18µM*	/	/
O=C(CC1SC(=O)NC1=O)Nc1ccc(Cl)cc1 (configuration not stated)	9.2µM*	-5%	3.3µM*	?	?
CCC(=O)N1CCc2cc(Br)cc(S(=O)(=O)N3CCCC(C(=O)Nc4ccc(CC)cc4)C3)c21 (configuration not stated)	?	3%	-17%	/	/
Cc1cc2ccccc2cc1CN1CCOCC1	-5%	-6%	1%	-7%	-11%
Cc1ccc(S(=O)(=O)N(C)C)cc1NC(=O)COc1ccc(-c2nnco2)cc1	-14%	/	-6%	-6%	0%
CC1CC(CC(=O)NC(=S)Nc2ccccc2Cl)C(=O)O1 (configuration not stated)	-23%	-3%	3%	-16%[10 µM]	-25%
Cc1onc(-c2ccccc2)c1C(=O)N/N=C/C=C/c1ccccc1	?	3%	?	3.2µM*	2.2µM*
COc1cccc(NC(=O)C(=O)NCCc2csc3nc(-c4ccccc4C)nn23)c1	?	4%	?	/	/
C=CCNC(=O)C1CC1(c1cccc(C)c1)c1cccc(C)c1 (configuration not stated)	-24%	/	2%	/	/
CCOC(=O)C1=C[C@@H](CC)N(S(=O)(=O)c2ccc([N+](=O)[O-])cc2)[C@H]1c1ccccc1	?	/	21µM*	/	/
Cc1ccc(OCCCN2CCOCC2)c([N+](=O)[O-])c1	-13%	-3%	-17%	-3%	27%
COc1ccc(/C=C/C(=O)Nc2cccc(S(=O)(=O)N3CCCC3)c2)cc1OC	21µM*	8%	?	0%	?
CCc1cccc(CC)c1NC(=O)Cn1nnc2sc3c(c2c1=O)CCCC3	8.2µM*	-1%	?	/	/
CC(C)(C)c1ccc(C(=O)N2CCCN(c3ccc([N+](=O)[O-])cn3)CC2)cc1	18µM*	5%	?	-1%	14%
N#CC1=C(Nc2ccccc2Cl)SC(c2ccccc2O)NC1=O (configuration not stated)	?	9%	21µM*	?	13µM*
COc1ccc(S(=O)(=O)N2CCN(C/C=C/c3ccccc3)CC2)cc1NC(C)=O	-8%	3%[56.1 µM]	-25%	-5%	5%
CCOc1ccc(NC(=O)N2CC=C(c3c[nH]c4ccccc34)CC2)cc1	2.3µM*	6%	3.7µM*	/	/
CN(C)c1ccc(C(CNC(=O)c2cccc(C(F)(F)F)c2)N2CCCC2)cc1 (configuration not stated)	16µM*	1%	15µM*	/	/
COCCN(CC1CCCN(C2Cc3ccccc3C2)C1)C(=O)CCC(C)=O (configuration not stated)	13%	/	-16%	2%	13%
CC1CCN(C(=O)c2ccc(S(=O)(=O)NCc3ccco3)cc2)CC1	-15%	89µM*	4%	-1%	-15%
COc1ccc(Oc2nnnn2-c2ccccc2)cc1	-4%	0%	9%	18%	-35%
CC(=O)Nc1ccc(S(=O)(=O)Nc2ccc3c(c2)n(C)c(=O)n3C)c(C)c1	-6%	7%	4%	1%	-19%
SMILES	DT40 TDP1 no CPT	TDP1 block	TDP1 cell CPT	VP16 counter	RORg inh
O=C(OCn1ncc(Br)c(Br)c1=O)c1ccccc1Cl	1.5µM*	4%	1.2µM*	5.6µM*	6.3µM*
Cc1ccccc1-c1nc(NCCN(C)C)nc2ccsc12	?	/	-21%	/	/
CCn1cc(CNC(=O)c2cc(-c3ccccc3OC)nc3ccccc23)c(C)n1	15µM*	3%	?	6%	23%
O=C(COc1ccc2ccccc2c1)NN1C(=O)c2ccccc2C1=O	3%	5%	-5%	12%	5%
CCOC(=O)C1CCN(Cc2ccc(OC)c(OCc3ccccc3)c2)CC1	18µM*	/	13µM*	-1%	22%
O=C(OC1Cn2c(=O)ccc(=O)n2C1)c1ccccc1	-3%	-4%	-29%	-8%	-20%
COc1ccc(/C=C(\C#N)c2nc(-c3cc4c(ccc5ccccc54)oc3=O)cs2)cc1O	3.3µM*	-1%[12.3 µM]	2.9µM*	/	/
CCOc1ccc(CCN2C(=S)N([C@@H](CC(C)C)CN3CCC[C@@H]3CN3C(=S)NC[C@@H]3Cc3ccccc3)C[C@@H]2Cc2ccc(O)cc2)cc1	13µM*	/	15µM*	/	/
NC(=O)c1ccccc1N/C=C/C(=O)c1ccc(Cl)cc1Cl	18µM*	2%	?	4µM*	0.63µM*
Cc1ccc(C)c(N2CCN(S(=O)(=O)c3c(C)noc3/C=C/N(C)C)CC2)c1	18µM*	-4%	?	-3%	-5%
CN=C1c2c(-c3ccccc3)c3cc(OC)ccc3n2CCN1C	18µM*	-3%	23µM*	?	0%
COC(=O)c1ccc(NC(=O)Nc2cccc(F)c2)cc1	?	0%	?	?	?
CN1CCN(c2ncc3nc(-c4cccs4)c(=O)n(Cc4ccc(F)cc4)c3n2)CC1	?	/	13µM*	-7%	-45%
CCN(C(=O)c1cc(Cl)ccc1Cl)C1CCS(=O)(=O)C1 (configuration not stated)	-6%	/	-4%	/	/
CCOC(=O)c1c(C)[nH]c(C)c1S(=O)(=O)N1CCC(C(=O)N2CCN(c3cccc(C)c3)C(C)C2)CC1 (configuration not stated)	?	4%	23µM*	/	/
CCOC(=O)CCC(=O)Nc1ccc(S(=O)(=O)N2CCc3ccccc32)cc1	3%	6%	2%	7%	6%

Screening results as filed in PubChem BioAssay.
